# In PubChem BioAssay:
# Activity calls are given as the source filed them.
# Columns and labels:
# [1] = system: Wnt5a (protein binding on small-molecule microarray); assay: Wnt5a binders on small-molecule microarray, primary screen, biophysical, 635/667 nm fluorescence (AID 1142); conditions: 635 nm fluorescence, higher = more signal;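 further: fluorescence read at 667 nm with signal to noise per printed feature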
# [2] = cell viability in Huh7 cells, primary screen, cytotoxicity control for HCV replication inhibitor project, CellTiter-Glo luminescence, basal, 48 h (AID 1143); conditions: Huh7 HCV replicon, higher = more signal, called active from +8 up or from −8 down;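 further: Huh7 hepatoma cells carrying a hepatitis C replication reporter with no stimulus; test concentration not given here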
# [3] = CREB reporter modulators without forskolin, primary screen, cell-based, PC12, CRE-LacZ reporter, unstimulated (AID 1145); conditions: no forskolin, luminescence, 4.5 h, higher = more signal, called active from +8 up or from −8 down
# [4] = CREB reporter modulators under forskolin, primary screen, cell-based, PC12, CRE-LacZ reporter, forskolin-stimulated (AID 1146); conditions: luminescence, 4.5 h, higher = more signal, called active from +8 up or from −8 down;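 further: PC12 cells with 6xCRE LacZ reporter stimulated by forskolin 10 µM; beta-galactosidase reporter signal reflecting CREB driven transcription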
# [5] = target: Streptavidin (Streptomyces avidinii) (UniProt P22629); assay: streptavidin binders on small-molecule microarray, primary screen, artefact control for SMM compound annotation, biophysical, 635/667 nm fluorescence (AID 1147); conditions: streptavidin binding, higher = more signal;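 further: signal reflects streptavidin binding to arrayed compounds as a control protein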
# Streptavidin (Streptomyces avidinii), sequence (P22629 whole entry, looked up): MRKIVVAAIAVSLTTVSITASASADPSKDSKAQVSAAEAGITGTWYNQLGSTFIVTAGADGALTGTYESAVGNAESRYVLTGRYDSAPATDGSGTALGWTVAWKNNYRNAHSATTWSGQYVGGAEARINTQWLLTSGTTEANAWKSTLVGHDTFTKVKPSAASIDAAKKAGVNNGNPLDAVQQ
# [6] = small-molecule binders of probe aInhba, primary screen, biochemical, small-molecule microarray, 635/667 nm fluorescence (AID 1148); conditions: higher = more signal;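 further: score merges 667nm spot fluorescence with signal-to-noise for antibody binding to printed compounds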
# Torsin-1A (Homo sapiens) [7] = target: Torsin-1A (Homo sapiens) (UniProt O14656); assay: torsin A binders from cell lysate, primary screen, small-molecule microarray, wild-type, 635/667 nm (AID 1149); conditions: COS7 hTOR1A-WT lysate, 635 nm fluorescence, higher = more signal
# Torsin-1A (Homo sapiens), sequence (O14656 whole entry, looked up): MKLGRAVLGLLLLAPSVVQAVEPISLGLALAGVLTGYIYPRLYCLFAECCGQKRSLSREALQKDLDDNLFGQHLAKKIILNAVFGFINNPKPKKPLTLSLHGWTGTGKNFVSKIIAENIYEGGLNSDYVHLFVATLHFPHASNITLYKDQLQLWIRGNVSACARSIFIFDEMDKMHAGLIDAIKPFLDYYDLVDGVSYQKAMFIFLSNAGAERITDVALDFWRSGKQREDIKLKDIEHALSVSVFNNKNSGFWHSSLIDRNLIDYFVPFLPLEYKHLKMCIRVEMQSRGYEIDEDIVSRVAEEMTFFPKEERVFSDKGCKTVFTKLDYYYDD
# Torsin-1A (Homo sapiens) [8] = target: Torsin-1A (Homo sapiens) (UniProt O14656); assay: small-molecule binders of mutant TOR1A in lysate, primary screen, cell lysate, small-molecule microarray, COS7 lysate, 635/667 nm fluorescence (AID 1150); conditions: COS7 hTOR1A mutant lysate, 635 nm fluorescence, higher = more signal;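 further: score pools 667 nm emission and signal to noise measuring lysate protein binding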
# [9] = system: Sonic hedgehog protein (Shh); assay: small-molecule binders of Shh protein, primary screen, biochemical, small-molecule microarray, 635/667 nm fluorescence (AID 1151); conditions: small-molecule microarray binding, 635 nm fluorescence; higher = more signal;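 further: Shh protein binding to compounds spotted on small-molecule microarray slides; score combines spot fluorescence intensity with signal-to-noise across triplicate slides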
# [10] = E. coli DRC41 culture turbidity changes, primary screen, E. coli filamentation inducer project, strain DRC41, OD650, 48 h (AID 1152);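 further: E. coli MC1000 strain DRC41 lacking acrAB efflux pump and sulA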; conditions: E. coli DRC41 (acrAB sulA), higher = more signal, called active from +8 up or from −8 down
# [11] = small-molecule binders of probe aLefty1, primary screen, biochemical, small-molecule microarray, 635/667 nm fluorescence (AID 1153); conditions: higher = more signal;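 further: score merges spot fluorescence with signal-to-noise ratio from the scanned slide images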
# [12] = PSAC antagonists in infected red cells, primary screen, cell-based, P. falciparum Indochina, OD700, 1 h (AID 1154); conditions: P. falciparum Indochina infected RBC osmotic lysis, higher = more signal, called active from +8 up or from −8 down
# [13] = PSAC antagonists in infected red cells, primary screen, cell-based, P. falciparum Indochina, OD700, 2 h (AID 1155);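 further: lysis reports solute entry through the parasite surface anion channel PSAC; channel blockers reduce lysis of infected cells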; conditions: P. falciparum Indochina infected erythrocytes, osmotic lysis OD700; higher = more signal, called active from +8 up or from −8 down
# [14] = osmotic lysis modulators in infected erythrocytes, primary screen, PSAC antagonist project, cell-based, P. falciparum Indochina, OD700, 3 h (AID 1156); conditions: higher = more signal, called active from +8 up or from −8 down
# [15] = PSAC antagonists in infected red cells, primary screen, cell-based, P. falciparum Indochina, OD700, 18 h (AID 1157); conditions: P. falciparum Indochina infected erythrocytes, osmotic lysis OD700, 18 h; higher = more signal, called active from +8 up or from −8 down
# [16] = modulators of S6 phosphorylation in cells, primary screen, cell-based, A549, cytoblot, luminescence, serum-stimulated (AID 1158); conditions: A549 phospho-S6 cytoblot, 5 h, higher = more signal;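 further: serum-stimulated A549 lung adenocarcinoma cells; signal is phosphorylated S6 detected by cytoblot immunostaining with HRP secondary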
# [17] = target: NADPH oxidase 2 (Homo sapiens) (UniProt P04839); assay: NOX2-dependent H2O2 signal modulators, primary screen, NOX inhibitor project, cell-based, HEK293-NOX2, PMA-stimulated, Amplex Red fluorescence (AID 1159); conditions: 45 min, higher = more signal, called active from +8 up or from −8 down; further: test concentration not given here
# NADPH oxidase 2 (Homo sapiens), sequence (P04839 whole entry, looked up): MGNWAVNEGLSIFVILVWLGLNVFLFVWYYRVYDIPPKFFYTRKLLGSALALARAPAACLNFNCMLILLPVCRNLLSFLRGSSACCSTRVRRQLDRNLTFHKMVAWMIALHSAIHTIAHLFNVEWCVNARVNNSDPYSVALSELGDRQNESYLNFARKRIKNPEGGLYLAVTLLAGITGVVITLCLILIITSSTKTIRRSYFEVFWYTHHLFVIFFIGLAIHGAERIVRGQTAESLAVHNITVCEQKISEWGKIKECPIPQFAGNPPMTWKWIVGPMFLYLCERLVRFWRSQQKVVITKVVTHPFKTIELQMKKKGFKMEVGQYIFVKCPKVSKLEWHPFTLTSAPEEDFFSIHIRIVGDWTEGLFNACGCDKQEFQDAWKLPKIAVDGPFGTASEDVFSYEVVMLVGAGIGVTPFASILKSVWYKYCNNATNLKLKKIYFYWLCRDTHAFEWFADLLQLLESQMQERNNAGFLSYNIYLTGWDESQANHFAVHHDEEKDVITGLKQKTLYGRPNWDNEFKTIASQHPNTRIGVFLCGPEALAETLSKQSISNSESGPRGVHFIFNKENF
# [18] = target: NADPH oxidase 4 (Homo sapiens) (UniProt Q9NPH5); assay: NOX4-dependent H2O2 signal modulators, primary screen, NOX inhibitor project, cell-based, HEK293-NOX4, tetracycline-induced, Amplex Red fluorescence (AID 1160); conditions: 45 min, higher = more signal, called active from +8 up or from −8 down
# NADPH oxidase 4 (Homo sapiens), sequence (Q9NPH5 whole entry, looked up): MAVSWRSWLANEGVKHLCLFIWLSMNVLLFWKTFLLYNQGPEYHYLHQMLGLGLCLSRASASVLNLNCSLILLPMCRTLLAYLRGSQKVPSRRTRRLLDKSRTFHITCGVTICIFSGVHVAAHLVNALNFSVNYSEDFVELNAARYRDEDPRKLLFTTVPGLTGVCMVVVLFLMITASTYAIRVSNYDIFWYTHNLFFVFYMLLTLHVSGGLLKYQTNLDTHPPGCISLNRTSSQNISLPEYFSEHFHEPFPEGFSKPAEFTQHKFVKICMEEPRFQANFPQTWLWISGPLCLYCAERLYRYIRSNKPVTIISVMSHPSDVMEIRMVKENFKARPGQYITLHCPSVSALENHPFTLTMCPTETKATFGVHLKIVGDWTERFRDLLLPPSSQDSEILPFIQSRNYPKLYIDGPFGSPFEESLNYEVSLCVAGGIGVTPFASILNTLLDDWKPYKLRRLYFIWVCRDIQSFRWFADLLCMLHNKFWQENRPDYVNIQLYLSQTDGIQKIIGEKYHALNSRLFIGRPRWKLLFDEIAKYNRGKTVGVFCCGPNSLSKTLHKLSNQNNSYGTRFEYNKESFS
# [19] = target: NADPH oxidase 5 (Homo sapiens) (UniProt Q96PH1); assay: NOX5-dependent H2O2 signal modulators, primary screen, NOX inhibitor project, cell-based, HEK293-NOX5, Amplex Red fluorescence (AID 1161); conditions: HEK293-NOX5, ionomycin, 45 min, higher = more signal
# NADPH oxidase 5 (Homo sapiens), sequence (Q96PH1 whole entry, looked up): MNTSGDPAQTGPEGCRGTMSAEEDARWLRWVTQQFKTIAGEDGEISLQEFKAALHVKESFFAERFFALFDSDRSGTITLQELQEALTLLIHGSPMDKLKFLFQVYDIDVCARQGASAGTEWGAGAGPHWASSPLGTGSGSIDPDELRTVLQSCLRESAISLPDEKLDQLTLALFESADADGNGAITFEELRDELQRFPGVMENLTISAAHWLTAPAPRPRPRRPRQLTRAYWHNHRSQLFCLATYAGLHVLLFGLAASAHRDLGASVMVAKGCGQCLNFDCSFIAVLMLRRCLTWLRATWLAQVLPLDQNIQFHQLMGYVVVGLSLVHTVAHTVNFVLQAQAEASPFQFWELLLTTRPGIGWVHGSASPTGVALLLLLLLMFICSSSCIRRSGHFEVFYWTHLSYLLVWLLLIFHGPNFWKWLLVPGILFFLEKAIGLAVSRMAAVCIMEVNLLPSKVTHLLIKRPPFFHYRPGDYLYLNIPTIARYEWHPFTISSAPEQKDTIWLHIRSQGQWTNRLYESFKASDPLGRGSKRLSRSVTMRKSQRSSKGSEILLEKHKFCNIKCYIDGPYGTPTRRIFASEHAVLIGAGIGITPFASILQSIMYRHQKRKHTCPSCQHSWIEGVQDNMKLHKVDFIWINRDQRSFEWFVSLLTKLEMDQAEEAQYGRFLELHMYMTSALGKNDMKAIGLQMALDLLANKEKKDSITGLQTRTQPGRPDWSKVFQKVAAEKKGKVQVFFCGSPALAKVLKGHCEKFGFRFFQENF
# [20] = A549 cell viability effects, profiling panel, calcein-AM fluorescence, 48 h, basal (AID 1162); conditions: higher = more signal; further: test concentration not given here
Compound,composite z-score [1],z-score [2],z-score [3],z-score [4],composite z-score [5],composite z-score [6],composite z-score (Torsin-1A (Homo sapiens) [7]),composite z-score (Torsin-1A (Homo sapiens) [8]),composite z-score [9],z-score [10],composite z-score [11],z-score [12],z-score [13],z-score [14],z-score [15],z-score [16],z-score [17],z-score [18],z-score [19],z-score [20]
COc1ccc([Si](C)(C)[C@@H]2[C@@H](CC(=O)N3CCC[C@H]3CO)O[C@]3(C(=O)N(Cc4ccc(I)cc4)c4ccccc43)[C@H]2C)cc1,0.229,-4.55 (inactive),0.105 (inactive),-1.86 (inactive),0.983,-0.109,0.626,0.199,0.646,1.97 (inactive),0.0677,5.17 (inactive),0.0509 (inactive),-0.7 (inactive),-1.17 (inactive),2.62,2.26 (inactive),0.932 (inactive),4,-0.298
C=C(CCCC)/C(=C/C[C@H](OC(=O)c1ccncc1)c1ccc(CO)o1)c1cnc2ccccc2c1,0.216,-0.807 (inactive),3.77 (inactive),-1.24 (inactive),0.783,0.212,0.378,0.324,1.95,0.822 (inactive),0.301,7.89 (inactive),-0.0845 (inactive),1.04 (inactive),-1.01 (inactive),-0.367,2.49 (inactive),1.15 (inactive),0.737,0.942
CN(C)CCCC[C@@H]1NC(=O)[C@@H]2C[C@H](C(=O)NCCCCCNC(=O)CS)[C@H](c3cccc(OCCO)c3)N2C1=O,0.21,-5.23 (inactive),-0.39 (inactive),-1.49 (inactive),0.07,0.0869,0.672,0.408,2.01,1.97 (inactive),0.2,2.86 (inactive),0.159 (inactive),-2.96 (inactive),-0.778 (inactive),2.45,-0.143 (inactive),0.366 (inactive),2.19,-0.459
COC(=O)C1=CC(CCCO)=CC(C2CC2)N(Cc2cc3c(cc2Br)OCO3)C=C1C(=O)OC (stereo not given),0.135,-2.77 (inactive),0.389 (inactive),-0.562 (inactive),1.22,0.143,0.777,1.61,-0.593,1.55 (inactive),0.248,2.31 (inactive),-1.2 (inactive),-0.183 (inactive),-0.951 (inactive),0.771,0.0713 (inactive),1.24 (inactive),1.91,0.589
COCCCNC(=O)[C@@]1(Cc2ccccc2CN=[N+]=[N-])COC(c2ccc(OCCCO)cc2)=N1,1.18,-3.41 (inactive),-0.94 (inactive),-2.58 (inactive),0.257,0.283,1.22,0.669,0.13,2.58 (inactive),0.961,26.7 (active),22 (active),3.17 (inactive),3.5 (inactive),0.989,-2.47 (inactive),-1.03 (inactive),-2.89,0.395
COC(=O)C(CC#Cc1ccc2c(c1)[C@]1(C(=O)N2)[C@H](c2ccccc2OCCO)N2[C@H](c3ccccc3)[C@H](c3ccccc3)OC(=O)[C@H]2[C@@H]1C(=O)N1CCCCCCC1)C(=O)OC,2.33,-2.45 (inactive),0.212 (inactive),-0.706 (inactive),3.71,2.15,2.87,3.23,1.32,1.02 (inactive),2.82,0.867 (inactive),0.71 (inactive),0.776 (inactive),0.51 (inactive),0.67,0.797 (inactive),0.68 (inactive),2.04,0.447
CC(C)(C)OC(=O)CC[C@@]12N=C(c3ccc(OCCCO)cc3)O[C@@H]1c1ccccc1CN(Cc1ccccc1)C2=O,0.822,-4.74 (inactive),0.344 (inactive),-2.32 (inactive),0.197,0.0756,0.161,-0.0105,1.04,0.71 (inactive),0.33,28 (active),25.8 (active),2.02 (inactive),2.14 (inactive),0.302,0.622 (inactive),-0.441 (inactive),-1.44,-0.633
COc1ccc([Si](C)(C)[C@@H]2[C@@H](CCn3cc(CCO)nn3)O[C@]3(C(=O)N(Cc4ccc(N5C(=O)c6cccc7cccc5c67)cc4)c4ccccc43)[C@H]2C)cc1,0.0378,-7.93 (inactive),0.353 (inactive),-1.65 (inactive),0.256,-0.0529,0.815,0.609,0.907,1.93 (inactive),0.457,6 (inactive),0.758 (inactive),-1.06 (inactive),-1.22 (inactive),2.29,2.23 (inactive),1.62 (inactive),1.42,-1.32
COC(=O)C(CC#Cc1ccc2c(c1)[C@]1(C(=O)N2)[C@H](C(=O)O)[C@H]2C(=O)O[C@H](c3ccccc3)[C@H](c3ccccc3)N2[C@@H]1c1ccc(OCCO)cc1)C(=O)OC,0.562,-2.27 (inactive),-0.258 (inactive),-1.32 (inactive),1.25,0.0714,0.734,1.06,0.969,3.78 (inactive),0.305,10 (active),0.0825 (inactive),0.646 (inactive),-2.18 (inactive),2.47,1.39 (inactive),0.164 (inactive),0.396,2.54
